From PMC5540273 (PLoS ONE, 2017)

Test system: CASK
Conditions: concentration: 1 μM, replicates: in singlicate; n = 1
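Further: KINOMEscan kinase panel screen.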

SMILES	%Inh
COc1cc(Nc2ncc3c(C)nc(-c4cc5ccccc5[nH]4)n3n2)cc(OC)c1OC [GW869516]	0%
Cc1ccc(C)c(NC(=O)NC2CCN(c3ccnc(Nc4ccc(F)cc4)n3)C2)c1 (centres unmarked) [GSK1379720]	9%
c1ccc(Oc2ccc(Nc3ccnc4cc(-c5ccc(CNCCN6CCOCC6)o5)ccc34)cc2)nc1 [GW567145]	0%
COc1cc(Nc2nccc(-c3c(-c4cccc(NC(=O)c5c(F)cccc5F)c4)nn4ncccc34)n2)cc(OC)c1OC [GSK327238]	14%
COc1cc(Nc2nccc(N3CCC(NC(=O)Nc4cccc(C(C)=O)c4)C3)n2)cc(OC)c1OC (centres unmarked) [GSK1379753]	0%
Cl.Cl.NCC(NCc1ccc(-c2ccnc3[nH]ccc23)s1)c1ccccc1 (centres unmarked) [GSK1321565]	0%
Oc1cc(Nc2ccnc3cc(I)ccc23)ccc1F [GW552771]	18%
Cc1ccc(C(=O)Nc2ccc(Nc3ccnc4cc(-c5nccs5)ccc34)cc2O)cc1.Cl [GW494702]	4%
C[C@@H]1CC[C@@H](C(=O)Nc2ccccc2)CN1c1cc(-c2ccc3c(N)n[nH]c3c2)nc(N)n1 [GSK2286062]	5%
Nc1ncc(-c2cccnc2)c2scc(-c3ccc4c(c3)CCN4C(=O)Cc3ccccc3)c12 [GSK683281]	26%
Cl.c1ccc(-c2ccc3c(Nc4ccc5[nH]ccc5c4)ccnc3c2)nc1 [GW440138]	0%
CCn1c(-c2nonc2N)nc2c(C#CC(C)(C)O)nc(OC[C@H](N)c3ccccc3)cc21 [GSK943949]	25%
Cn1cc(-c2ccc3c(c2)CCN3C(=O)Cc2cccc(F)c2)c2c(N)ncnc21 [GSK2603358]	17%
O=C(Nc1cccc(-c2nn3ncccc3c2-c2ccnc(Nc3ccccc3)n2)c1)c1c(F)cccc1F [GSK198271]	3%
COc1cc(Nc2nccc(-c3c(-c4cccc(NC(=O)c5c(F)cccc5F)c4)nn4ccccc34)n2)cc(OC)c1OC [GSK323521]	5%
FC(F)(F)c1ccc(/C=C/c2cncnc2Nc2ccc3[nH]c(Cc4ccccc4)nc3c2)cc1 [GW709199]	10%
CC(C)(C)c1ccc2nccc(Nc3cccc(O)c3)c2c1 [GW856795]	0%
CCc1ccc(-c2ccc3c(c2)-c2c(cnn2C)S(=O)(=O)N3C)cc1	3%
COc1cccc(C2=C(Nc3ccc(Cl)c(C(=O)O)c3)C(=O)NC2=O)c1 [SB-390769]	100%
NCCCC(NC(=O)c1cc(Br)c(-c2ccnc3[nH]ccc23)s1)c1ccccc1.O=C(O)C(F)(F)F.O=C(O)C(F)(F)F (centres unmarked) [GSK1287544]	0%
COC(=O)Nc1nc2ccc(Oc3ccc(NC(=O)Nc4cc(C(F)(F)F)ccc4F)cc3)cc2n1C.Cl [GW692089]	1%
CC(C)c1nc(-c2cccc(NS(=O)(=O)c3c(F)cccc3F)c2F)c(-c2ccnc(Nc3ccc(N4CCOCC4)nc3)n2)s1 [GSK2008607]	0%
COCCOCCOc1cc2ncc3c4ccc(C#N)cc4[nH]c3c2cc1OC	8%
Fc1ccc(-c2ncn(C3CCNCC3)c2-c2ccnc(Oc3ccc(-c4ccccc4)cc3)n2)cc1 [SB-245391]	7%
c1ccc(-c2cnc3nccnn23)cc1 [AH20685]	4%
COc1cccc(-c2ccc3c(NC(=O)C4CC4)n[nH]c3n2)c1 [SB-710903]	23%
